Assay results published in PubChem BioAssay (Tox21).
Records with an inconclusive call do not appear. Activity calls are given as the source filed them. Unless noted, calls come from the whole dose curve.

Experiments:
[1] = Nuclear factor erythroid 2-related factor 2/antioxidant responsive element (Nrf2/ARE) small molecule agonists: qHTS cell viability counter screen in human keratinocytes (AID 1919968; active = well fitted cell-killing curve with a large enough effect in the repeat runs; note: nearly all actives have a fitted effect of over 55% in size)
Outline: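 Cells of the KeratinoSens line were plated at 1,500 per well and left for 5 h before compound transfer from DMSO stocks. After a 23 h incubation (37 C, 5% CO2), CellTiter-Fluor was added. Signal was taken as fluorescence intensity 1 h later.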

[2] = Nuclear factor erythroid 2-related factor 2/antioxidant responsive element (Nrf2/ARE) small molecule agonists: luciferase reporter gene qHTS assay in human keratinocytes (AID 1919969); note: nearly all actives have a fitted effect of over 35% in size
[3] = target: Gonadotropin-releasing hormone receptor (Homo sapiens) (UniProt P30968); experiment: Human gonadotropin-releasing hormone receptor (GnRHR) small molecule agonists, calcium flux assay in GnRHR-HEK293 cells (AID 1920063); note: nearly all actives have a fitted effect of over 35% in size
Outline: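 Compounds dissolved in DMSO are pin-transferred onto dye-loaded GnRHR-HEK293 cells, which were seeded 18 h before at 37 C/5% CO2. Calcium signal is read as fluorescence intensity at 1 s intervals for 3 min.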

[4] = p53 small molecule agonists, cell-based qHTS assay with human liver microsomes (AID 1963577);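 note: p53 response element beta-lactamase reporter cells with liver microsomes plus NADPH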
Outline: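 Reporter activation was measured by LiveBLAzer fluorescence intensity in p53RE-bla cells, which had been exposed to compounds for 16 h at 37 C alongside 0.5 mg/mL human liver microsomes and 0.5 mg/mL NADPH (final concentrations).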

[5] = p53 small molecule agonists, cell-based qHTS assay with rat liver microsomes (AID 1963578)
Outline: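 Compound in DMSO added to p53RE-bla cells 5 h post-plating; rat microsomes/NADPH 0.5 mg/mL final; 16 h, 37 C; LiveBLAzer 2 h RT.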

[6] = p53 small molecule agonists, cell-based qHTS assay with rat liver microsomes: qHTS cell viability counter screen (AID 1963580); note: nearly all actives have a fitted effect of over 45% in size
Outline: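 Counter screen for cytotoxicity under metabolic activation: rat liver microsomes and NADPH, 0.5 mg/mL final each, added with compounds to p53RE-bla HCT-116 cells; 16 h at 37 C, then ATP luminescence read.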

[7] = p53 small molecule agonists, cell-based qHTS assay: qHTS cell viability counter screen (AID 1963581); note: nearly all actives have a fitted effect of over 45% in size
Outline: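 ATP content measured by luminescence in HCT-116 p53RE-bla cells treated 16 h at 37 C, same wells as the reporter screen.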

[8] = p53 small molecule agonists, cell-based qHTS assay (AID 1963582; active = well fitted activation curve with a large enough effect in the signal ratio in the repeat runs, not every such curve was filed as active; the % refers to the signal ratio)
Outline: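 16 h compound exposure (37 C) of p53 response element–bla cells, preceded by 5 h recovery at 37 C/5% CO2; read-out via LiveBLAzer B/G FRET substrate, 2 h RT, fluorescence intensity.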

[9] = target: 5-hydroxytryptamine receptor 2A (Homo sapiens) (UniProt P28223); experiment: 5-hydroxytryptamine receptor 2A (HTR2A) small molecule antagonists, cell-based qHTS assay (AID 1963586); note: nearly all actives have a fitted effect of over 45% in size
Outline: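 CHO cells stably expressing human HTR2A were plated for 18 h at 37 C, then loaded with calcium dye for 1 h. Compounds were preincubated 5 min at room temperature before DOI (4 nM solution) was added. Kinetic fluorescence was read for 3 min.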

[10] = target: 5-hydroxytryptamine receptor 2A (Homo sapiens) (UniProt P28223); experiment: 5-hydroxytryptamine receptor 2A (HTR2A) small molecule agonists, cell-based qHTS assay (AID 1963587); note: nearly all actives have a fitted effect of over 30% in size
Outline: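 HTR2A-CHO cells, plated 18 h at 37 C/5% CO2, dye-loaded 1 h at 37 C; compounds in DMSO added by pin tool (agonist mode). Intracellular calcium flux read as kinetic fluorescence on FDSS over 2 min at 1 s intervals.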

[11] = target: Muscarinic acetylcholine receptor M1 (Homo sapiens) (UniProt P11229); experiment: Cholinergic receptor muscarinic 1 (CHRM1) small molecule antagonists, cell-based qHTS assay (AID 1963588); note: nearly all actives have a fitted effect of over 40% in size
Outline: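 Compounds were tested at 15 concentrations in three independent runs. Dye-loaded CHRM1-CHO cells were exposed 5 min at room temperature before stimulation by acetylcholine added at 50nM. Intracellular calcium was read kinetically on FDSS for 3 min.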

[12] = target: Muscarinic acetylcholine receptor M1 (Homo sapiens) (UniProt P11229); experiment: Cholinergic receptor muscarinic 1 (CHRM1) small molecule agonists, cell-based qHTS assay (AID 1963589); note: nearly all actives have a fitted effect of over 35% in size
Outline: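 Homogeneous fluorescence calcium flux, agonist mode. Human M1-expressing CHO cells; compound dosed at 15 concentrations, three independent runs; signal sampled every 1 sec.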

[13] = cAMP Responsive Elements (CRE) small molecule agonists, cell-based qHTS assay (AID 1963590)
Outline: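 HEK 293T cells stably bearing CRE-bla were plated at 2,000 cells per well and rested 18 h. Compounds, positive controls or DMSO were added for 3 h at 37 C. LiveBLAzer B/G substrate was then loaded for 2 h at room temperature.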

[14] = cAMP Responsive Elements (CRE) small molecule antagonists, cell-based qHTS assay (AID 1963591; active = well fitted inhibition curve with a large enough effect in the signal ratio in the repeat runs, not every such curve was filed as active; the % refers to the signal ratio)
Outline: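 First, CRE-bla HEK293T cells settled 18 h at 37 C. Next, compound and 0.25 uM final NKH477 were applied for 3 h. Last, LiveBLAzer B/G substrate was loaded for 2 h at room temperature.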

[15] = target: Beta-2 adrenergic receptor (Homo sapiens) (UniProt P07550); experiment: Adrenergic beta2 receptor (ADRB2) small molecule antagonists, cell-based qHTS assay (AID 1963592); note: series mostly up to about 92 µM; nearly all actives have a fitted effect of over 50% in size
Outline: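 Assay format: CHO-ADRB2 cells, 18-20hr seeding at 37C/5% CO2, then compound plus 1nM isoproterenol agonist mix for 0.5hr RT. Homogeneous time-resolved fluorescence cAMP detection after 1hr, expressed as 665/615 nm ratio.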

[16] = target: D(2) dopamine receptor (Homo sapiens) (UniProt P14416); experiment: Dopamine D2 receptor (DRD2) small molecule antagonists, cell-based qHTS assay (AID 1963595; active = well fitted inhibition curve with a large enough effect in the signal ratio in the repeat runs, with a control signal flat; the % refers to the signal ratio)
Outline: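 Human DRD2 antagonist qHTS measuring cAMP by HTRF. The cells are exposed to compound for 10 min, then to NKH477 (200 nM) and quinpirole (12 nM) for 30 min at RT, with Ro20-1724 (0.1 mM) present throughout.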

[17] = G protein-coupled receptor (GPCR) small molecule agonists, calcium flux assay: HEK293 wild type cell line counter screen (AID 1920065)
Outline: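 Tox21 10K compounds, 15 concentrations each in triplicate, pin-transferred in DMSO onto dye-loaded cells; kinetic read at 480/540 nm for 3 min, 1 s intervals.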

[18] = target: D(2) dopamine receptor (Homo sapiens) (UniProt P14416); experiment: Dopamine D2 receptor (DRD2) small molecule agonists, cell-based qHTS assay (AID 1963594); note: nearly all actives have a fitted effect of over 35% in size
Outline: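 HEK293 cells stably expressing DRD2 were cultured 24 h at 37 C, then given Ro20-1724 (0.1 mM final) and compounds for 10 min at room temperature. NKH477 (200nM) was then added for 30 min. cAMP was read by HTRF.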

[19] = p53 small molecule agonists, cell-based qHTS assay with human liver microsomes: qHTS cell viability counter screen (AID 1963579); note: nearly all actives have a fitted effect of over 45% in size
Outline: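 HLM-supplemented (0.5 mg/mL final) and NADPH-supplemented (0.5 mg/mL final) p53RE-bla cultures, 4,000 cells per well, were dosed with compounds in DMSO for 16 h at 37 C; luminescent ATP detection (CellTiter-Glo, 30 min, room temperature) quantified surviving cells.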

Measured: Potency

Gonadotropin-releasing hormone receptor (Homo sapiens), sequence (P30968 whole entry, looked up): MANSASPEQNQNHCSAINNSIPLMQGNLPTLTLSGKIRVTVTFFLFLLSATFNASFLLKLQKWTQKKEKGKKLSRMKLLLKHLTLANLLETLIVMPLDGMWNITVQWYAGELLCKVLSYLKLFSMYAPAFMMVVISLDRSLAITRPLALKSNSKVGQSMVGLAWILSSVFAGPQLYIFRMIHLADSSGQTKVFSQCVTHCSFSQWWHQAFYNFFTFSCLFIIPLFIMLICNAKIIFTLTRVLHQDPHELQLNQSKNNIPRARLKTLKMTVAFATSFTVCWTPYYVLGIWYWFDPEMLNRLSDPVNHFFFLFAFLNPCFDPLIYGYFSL
5-hydroxytryptamine receptor 2A (Homo sapiens), sequence (P28223 whole entry, looked up): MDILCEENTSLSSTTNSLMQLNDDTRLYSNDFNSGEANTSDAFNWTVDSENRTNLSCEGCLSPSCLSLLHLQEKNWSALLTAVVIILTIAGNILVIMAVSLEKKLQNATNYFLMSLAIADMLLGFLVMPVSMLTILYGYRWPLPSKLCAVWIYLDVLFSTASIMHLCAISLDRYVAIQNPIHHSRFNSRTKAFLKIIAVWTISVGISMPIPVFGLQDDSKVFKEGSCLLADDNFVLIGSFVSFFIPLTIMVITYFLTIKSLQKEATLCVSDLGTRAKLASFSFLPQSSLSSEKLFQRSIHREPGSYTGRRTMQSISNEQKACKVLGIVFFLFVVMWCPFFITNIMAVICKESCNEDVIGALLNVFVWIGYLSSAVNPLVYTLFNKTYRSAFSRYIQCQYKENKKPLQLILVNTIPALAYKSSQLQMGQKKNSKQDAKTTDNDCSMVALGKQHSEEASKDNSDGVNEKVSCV
Beta-2 adrenergic receptor (Homo sapiens), sequence (P07550 whole entry, looked up): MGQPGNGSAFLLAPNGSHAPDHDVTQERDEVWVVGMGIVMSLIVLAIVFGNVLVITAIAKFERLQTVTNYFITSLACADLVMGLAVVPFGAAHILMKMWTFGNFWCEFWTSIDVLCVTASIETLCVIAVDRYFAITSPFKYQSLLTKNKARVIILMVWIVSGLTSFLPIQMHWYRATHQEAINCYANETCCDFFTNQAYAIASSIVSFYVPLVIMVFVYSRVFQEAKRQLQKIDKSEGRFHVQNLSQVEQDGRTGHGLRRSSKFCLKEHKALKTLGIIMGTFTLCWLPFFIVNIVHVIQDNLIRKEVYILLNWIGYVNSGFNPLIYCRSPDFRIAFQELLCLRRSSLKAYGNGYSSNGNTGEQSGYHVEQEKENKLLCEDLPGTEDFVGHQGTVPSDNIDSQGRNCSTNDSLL
D(2) dopamine receptor (Homo sapiens), sequence (P14416 whole entry, looked up): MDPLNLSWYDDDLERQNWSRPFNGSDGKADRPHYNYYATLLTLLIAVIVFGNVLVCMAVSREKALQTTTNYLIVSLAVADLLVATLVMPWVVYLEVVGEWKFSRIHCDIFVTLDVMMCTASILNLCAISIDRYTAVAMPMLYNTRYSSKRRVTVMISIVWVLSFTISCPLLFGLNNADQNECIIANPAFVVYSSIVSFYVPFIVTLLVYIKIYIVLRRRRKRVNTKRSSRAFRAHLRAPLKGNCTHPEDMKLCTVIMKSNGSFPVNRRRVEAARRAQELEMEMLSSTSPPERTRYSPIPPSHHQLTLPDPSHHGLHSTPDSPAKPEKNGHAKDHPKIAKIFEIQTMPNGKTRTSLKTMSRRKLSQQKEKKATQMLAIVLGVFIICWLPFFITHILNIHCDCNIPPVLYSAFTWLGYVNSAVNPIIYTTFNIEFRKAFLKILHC
Muscarinic acetylcholine receptor M1 (Homo sapiens), sequence (P11229 whole entry, looked up): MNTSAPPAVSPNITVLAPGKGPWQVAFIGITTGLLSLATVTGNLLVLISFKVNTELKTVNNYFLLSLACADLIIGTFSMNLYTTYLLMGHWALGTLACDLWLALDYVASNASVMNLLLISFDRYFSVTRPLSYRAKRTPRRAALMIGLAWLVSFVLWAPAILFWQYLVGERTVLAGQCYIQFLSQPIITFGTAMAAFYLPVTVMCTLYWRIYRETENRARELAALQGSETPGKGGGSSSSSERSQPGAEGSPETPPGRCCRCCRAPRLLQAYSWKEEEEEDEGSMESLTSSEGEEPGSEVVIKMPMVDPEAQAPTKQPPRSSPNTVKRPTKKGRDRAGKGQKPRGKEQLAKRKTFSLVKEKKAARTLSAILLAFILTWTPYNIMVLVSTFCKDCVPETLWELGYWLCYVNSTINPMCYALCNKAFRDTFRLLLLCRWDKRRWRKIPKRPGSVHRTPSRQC

CCCCC(CC)(CO)CO
inactive: [1] | [2] | [3] | [4] | [5] | [6] | [7] | [8] | [9] | [10] | [11] | [12] | [13] | [14] | [15] | [16]

O=C(O)CCNC(=O)c1ccccc1
inactive: [1] | [2] | [3] | [17] | [4] | [5] | [6] | [7] | [8] | [13] | [14] | [15] | [18] | [16]

C[C@@H]1C[C@H]2[C@@H]3CCC4=CC(=O)C=C[C@]4(C)[C@@]3(F)[C@@H](O)C[C@]2(C)[C@H]1C(=O)CO
inactive: [1] | [2] | [3] | [17] | [5] | [19] | [6] | [7] | [8] | [13] | [14] | [15] | [16]

CCC1(C)NC(=O)NC1=O (stereo not given)
inactive: [1] | [2] | [3] | [17] | [4] | [19] | [6] | [7] | [8] | [9] | [10] | [11] | [12] | [13] | [14] | [15] | [16]

CC(C)(C)N(CCO)CCO
inactive: [1] | [2] | [3] | [17] | [5] | [19] | [6] | [7] | [8] | [9] | [10] | [11] | [12] | [13] | [14] | [15] | [18] | [16]

CCCCCCCCCCCCCCCCOP(=O)([O-])OCC[N+](C)(C)C
inactive: [1] | [2] | [3] | [17] | [4] | [5] | [19] | [8] | [10] | [12] | [13] | [14] | [15] | [18] | [16]

CC(=O)C(C)=O
inactive: [1] | [2] | [3] | [17] | [4] | [19] | [7] | [8] | [9] | [10] | [11] | [12] | [13] | [14] | [15] | [18] | [16]

CC(C)(O)CCC(C)(C)O
inactive: [1] | [2] | [3] | [17] | [5] | [19] | [8] | [10] | [11] | [12] | [13] | [14] | [15] | [18] | [16]
